In PubChem BioAssay AID2129 (The Scripps Research Institute Molecular Screening Center, 2009) one finds inhibition data, which are given here for 90 compounds.

Among all 320,000 compounds or so, about 2,200 (0.69%) were called active.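 Rule for the calls: active = inhibition above the mean of all tested compounds plus 3 SD, cutoff set per campaign (cut at about 30% in these data); inactive = the rest.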 Many of the other results were omitted from the sample, so actives are more common in it than they were.

In the assay the target is Bcl-2-like protein 1 (Homo sapiens) (UniProt Q07817). As to the kind of experiment: inhibitors of human Bcl-xL, primary screen, biochemical, fluorescence polarization, HTS (AID 2129).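 Note: 0% = DMSO wells and 100% = unlabeled Bim-BH3 peptide competitor; inhibitors lower millipolarization by displacing the labeled peptide.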 Particulars: GST-Bcl-xL / FITC-Bim BH3 peptide fluorescence polarization; at 10.9 µM; active compounds read high. In general terms: Fluorescence polarisation rises when a labelled molecule tumbles more slowly, as on binding a larger partner.
Bcl-2-like protein 1 (Homo sapiens), sequence (Q07817 whole entry, looked up): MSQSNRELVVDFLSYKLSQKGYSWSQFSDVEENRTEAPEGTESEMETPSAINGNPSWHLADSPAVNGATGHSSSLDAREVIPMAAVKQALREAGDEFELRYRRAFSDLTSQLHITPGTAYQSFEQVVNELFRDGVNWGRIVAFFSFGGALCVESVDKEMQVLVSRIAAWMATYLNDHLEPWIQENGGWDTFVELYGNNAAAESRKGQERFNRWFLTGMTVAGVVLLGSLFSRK
`O=C(N/N=C/c1sc(N2CCCCC2)nc1-c1cccs1)c1cccnc1`: the inhibition is -12.1% (inactive).

In the case of `CCOCN(C(=O)Cn1c(C(C)O)nc2ccccc21)c1c(C)cccc1CC` (stereo not given), the inhibition is 6.75% (inactive).

On to `Cc1[nH]c2ccccc2c1CCN(Cc1cccs1)C(=S)NC(C)(C)C`, for which the inhibition is 3.98% (inactive).

For `COc1ccc(OCC(O)CN(C)C(=O)C(C)Oc2ccccc2)cc1` (stereo not given), the inhibition is -1.74% (inactive).

As for `CC1CCN(C(=O)COC(=O)c2cc(=O)[nH]c3ccccc23)CC1`, the inhibition was 2.08% (inactive).

Regarding `C=CCc1ccccc1OCC(=O)N/N=C/c1ccccc1OCC`, the inhibition is 0.68% (inactive).

As to `O=c1c2ccccc2nnn1CSc1nc2sc3c(c2c(=O)n1CC1CCCO1)CCC3` (stereo not given), the inhibition was -0.57% (inactive).

With `CCOC(=O)c1ccc(NC(=O)c2c(NCc3ccccc3)[nH]c(=O)[nH]c2=O)cc1`, the inhibition is 2.87% (inactive).

On to `CC(C)=CCCC(C)CN1CCC(n2nccc2NC(=O)c2ccccc2)CC1` (stereo not given), for which the inhibition is 3.8% (inactive).

For the compound `COCCNc1nc2nonc2nc1N1CCCC1c1nccs1` (stereo not given), the inhibition was 31.5% (active).

Turning to `CC[C@]1(O)C[C@@H]2CN(CCc3c([nH]c4ccccc34)[C@@](C(=O)OC)(c3cc4c(cc3OC)N(C)[C@H]3[C@@](O)(C(=O)OC)[C@H](OC(C)=O)[C@]5(CC)C=CCN6CC[C@]43[C@@H]65)C2)C1`, the inhibition was 105% (active).

Turning to `COc1ccccc1NC(=S)N1CCC(NC(=O)C23CC4CC(CC(C4)C2)C3)CC1`, the inhibition was 2.22% (inactive).

Regarding `O=C(CSc1n[nH]c(-c2cccnc2)n1)Nc1ccc(Cl)cc1`, the inhibition was 2.31% (inactive).

Take `COc1cc([C@H](Cc2ccccc2)NC(C)=O)oc(=O)c1`: the inhibition was 48.2% (active).

As to `CC1CCCCC1NC(=O)/C(C#N)=C/C=C/c1ccccc1[N+](=O)[O-]` (stereo not given), the inhibition is 7.36% (inactive).

Take `COc1ccc(CCn2ccc(O)c(Cc3ccc(Cl)cc3Cl)c2=O)cc1OC`: the inhibition was 4.67% (inactive).

Turning to `CC1CCN(Cc2nc3c(c(=O)n(C)c(=O)n3C)n2CCc2ccccc2)CC1`, the inhibition was -4.09% (inactive).

Take `CC1=C(C(=O)N(C)C)C(c2ccccc2OC(F)F)NC(=O)N1` (stereo not given): the inhibition is 3.23% (inactive).

As to `CSc1c(SCc2ccccc2)cnn(Cc2ccccc2)c1=O`, the inhibition is 145% (active).

On to `CCCCCCNS(=O)(=O)c1ccccc1Br`, for which the inhibition is -2.11% (inactive).

`CCN(CC)S(=O)(=O)c1ccc(N2CCN(C)CC2)c(NC(=O)Nc2ccccc2F)c1`: the inhibition was 5.12% (inactive).

For the compound `CS(=O)(=O)N(CC(=O)NCc1ccco1)c1ccc2c(c1)OCO2`, the inhibition is 5.67% (inactive).

Regarding `CCc1cccc(C)c1N(C(=O)Cn1c(CO)nc2ccccc21)C(C)COC` (stereo not given), the inhibition is 58.5% (active).

`Cc1ccc(C(=O)N/N=C\c2cc(Br)c(Br)o2)cn1`: the inhibition is 39.1% (active).

As for `CN(C(=O)CSc1nnc(-c2ccc3c(c2)OCO3)o1)C1CCS(=O)(=O)C1` (stereo not given), the inhibition is 3.5% (inactive).

As to `COc1cccc(C2Nc3cccc4cccc(c34)N2)c1`, the inhibition is 20.6% (inactive).

As for `COc1ccc(Nc2nc(-c3cccnc3)nc3ccccc23)cn1`, the inhibition is 118% (active).

With `CCOC(=O)C(Cc1ccccc1)NC(=O)CCC(=O)c1ccc(OC)cc1` (stereo not given), the inhibition was 6.1% (inactive).

On to `Cn1cccc1C(=O)NNC(=O)COc1ccc(Br)cc1`, for which the inhibition was 1.85% (inactive).

As for `O=C(COc1ccc(Cl)cc1)NCCS(=O)(=O)N1CCN(c2ccc(F)cc2)CC1`, the inhibition was 5.68% (inactive).

Turning to `O=C(C1=C(O)C(=O)N(Cc2ccccc2)C1c1cccnc1)c1ccco1` (stereo not given), the inhibition was 3.45% (inactive).

For the compound `COCCN1C=C2C(=O)C(C)(OC(=O)C3CCCC3)C(=O)C=C2C=C1c1ccsc1` (stereo not given), the inhibition is 34.2% (active).

Consider `Cc1nc([N+](=O)[O-])c(NCCCO)n1Cc1ccccc1`, for which the inhibition was 8.64% (inactive).

With `Cc1ccc(SCC(=O)c2cc(C)c(OC(=S)N(C)C)c(C)c2)cc1`, the inhibition is -0.01% (inactive).

Regarding `COc1ccc2nc(SCc3ccccc3)nc(C)c2c1`, the inhibition is 1.64% (inactive).

Regarding `CCCCCCCC1(C)NC(=O)N(CC(=O)Nc2cc(C)on2)C1=O` (stereo not given), the inhibition is 3.89% (inactive).

Turning to `CCc1c(C)nc2c(OC)cccc2c1Cl`, the inhibition was 7.8% (inactive).

Turning to `O=C(Cc1nc2ccccc2[nH]c1=O)c1ccc(Cl)cc1`, the inhibition was 34.1% (active).

For the compound `Cc1nnc(NC(=O)/C=C/c2ccco2)s1`, the inhibition was 39.6% (active).

As for `Cc1cc(S(=O)(=O)c2cc3ccc(O)c(C)c3oc2=O)ccc1F`, the inhibition is 40.6% (active).

As for `CCCc1cc(=O)[nH]c(SCC(=O)N2CCN(S(=O)(=O)c3ccc(C)cc3C)CC2)n1`, the inhibition is 3.73% (inactive).

With `Cc1c(C(=O)NC2CCCCC2)oc2ccccc12`, the inhibition is -0.72% (inactive).

In the case of `CC1CCCN(C(=O)c2cc(-c3ccco3)nc3ccccc23)C1` (stereo not given), the inhibition is 2.8% (inactive).

In the case of `CC(C)C1N=C2c3ccccc3N=C(SCC(=O)c3ccc(O)c(O)c3)N2C1=O` (stereo not given), the inhibition is 13.5% (inactive).

Regarding `O=C(NC1CC2CCCC(C1)N2C(=O)N1CCCCC1)C1CCCCC1` (stereo not given), the inhibition is 0.87% (inactive).

`Cc1c(CCO)c(=O)n(-c2ccccc2)n1S(=O)(=O)c1ccc(F)cc1`: the inhibition was 9.16% (inactive).

As to `CCOC(=O)[C@@H]1[C@H]2COc3cc(OC)ccc3[C@@H]2N2C(=O)N(c3cccc(C)c3)C(=O)[C@@]12C`, the inhibition is 3.42% (inactive).

With `COC(=O)C1=C(O)/C(=C/c2ccc(OCC(=O)Nc3ccccc3)cc2)N=C1C`, the inhibition is 0.76% (inactive).

For `COc1cc(C2/C(=C(\O)c3ccc4c(c3)CC(C)O4)C(=O)C(=O)N2Cc2ccco2)ccc1O` (stereo not given), the inhibition was 0.14% (inactive).

`COc1ccccc1C(=O)Nc1ccccc1C(=O)Nc1ccccc1`: the inhibition was -2.98% (inactive).

In the case of `N#CC1=C(N)C(C#N)(C#N)[C@H](c2ccsc2)[C@H]2COCC=C12`, the inhibition was 37.8% (active).

Consider `COc1ccc(CN2CCn3ncc(C(=O)Nc4ccc(Cl)cc4Cl)c3C2=O)cc1`, for which the inhibition was 2.02% (inactive).

With `COc1ccccc1N1CCN(c2nc(C)cc(=O)[nH]2)CC1`, the inhibition was 1.46% (inactive).

On to `COc1ccc(-c2cc(C(=O)N(C)Cc3ccccc3)c3ccccc3n2)cc1`, for which the inhibition is 4.34% (inactive).

For `O=C(Nc1ccccc1N1CCCC1)c1ccc(F)c(S(=O)(=O)N2CCOCC2)c1`, the inhibition was 1.14% (inactive).

With `C#CCOCCOCCOCCNc1nc(N2CCN(C(=O)C([C@@H](C)CC)n3cc(C(N)COC(=O)C(F)(F)F)nn3)CC2)nc(N2CCN(C(=O)[C@H](Cc3ccc(O)cc3)n3cc(C(N)[C@H](C)CC)nn3)CC2)n1` (stereo not given in full), the inhibition is 14.5% (inactive).

With `COC(=O)c1ccc(C)c(NC(=O)C2CC(=O)N(C3CCCC(C)C3C)C2)c1` (stereo not given), the inhibition is 4.61% (inactive).

For `CSc1nc2ccccc2cc1/C=C(\C#N)c1ccc(Cl)cc1Cl`, the inhibition was 1.93% (inactive).

For `CCN(CC)CCNc1nc(-c2ccc(OC(F)F)cc2)c(C)s1`, the inhibition is 4.61% (inactive).

In the case of `CCCN1CNC(=S)N(CCc2ccccc2)C1`, the inhibition was -3.74% (inactive).

For `COC(=O)CCCC1=CC2=CC(=O)C(C)(OC(=O)c3cccs3)C(=O)C2=CN1c1cccc(C#N)c1` (stereo not given), the inhibition was 35.7% (active).

Turning to `CCOc1ccc(C(=O)NC(C(=O)NCc2ccccn2)C(C)C)cc1` (stereo not given), the inhibition is -3.49% (inactive).

In the case of `CC1CC(c2ccccc2)n2nc(NC(=O)c3cccs3)nc2N1` (stereo not given), the inhibition was 3.43% (inactive).

Turning to `Fc1ccccc1/C=N/Nc1cc(N2CCCCC2)ncn1`, the inhibition was 1.94% (inactive).

As for `CCN1CC=C2C(C#N)=C(N)C(C#N)(C#N)[C@H](c3ccoc3)[C@H]2C1`, the inhibition was 148% (active).

Consider `CCc1cccc(C)c1N1C(=O)CN(Cc2ccccc2)C1=S`, for which the inhibition was -7.16% (inactive).

In the case of `Cn1nccc1/C=N\NC(=O)c1ccc(Cl)cc1`, the inhibition was 7.38% (inactive).

In the case of `CCCc1c(C)nc2c(Br)cccc2c1Cl`, the inhibition is 2.17% (inactive).

Consider `CCC(C)NC(=O)/C=C/c1ccc(S(=O)(=O)NCc2ccco2)cc1` (stereo not given), for which the inhibition was 3.42% (inactive).

In the case of `Cc1ccc(SCC(=O)Nc2nncs2)cc1`, the inhibition was -0.16% (inactive).

For `CCc1ccc(NC(=O)Nc2ccncc2)cc1`, the inhibition was -0.23% (inactive).

With `C/C(CC(=O)NC(C)c1ccccc1)=N\NC(N)=S` (stereo not given), the inhibition was 4.39% (inactive).

Turning to `COc1ccc(CCNC(=O)COC(=O)c2cc(=O)c3ccccc3o2)cc1`, the inhibition is -7.08% (inactive).

Consider `O=C(NCCc1ccccc1)C1CCN(S(=O)(=O)c2ccc(Br)s2)CC1`, for which the inhibition was 2.98% (inactive).

In the case of `O=C(O)CC/C(=N\NC(=O)c1ccc(F)cc1)c1ccc(Br)cc1`, the inhibition was 2.98% (inactive).

Turning to `CCC(CC)c1nnc(NC(=O)/C=C/c2ccco2)s1`, the inhibition was 4.39% (inactive).

For `CCCC1OC23CCCCC2C(C#N)(C#N)C1(C#N)C(=N)O3` (stereo not given), the inhibition was 82.8% (active).

On to `CC(C)(C)c1ccc(C(CC(=O)O)NS(=O)(=O)Cc2ccccc2)cc1` (stereo not given), for which the inhibition is -2.32% (inactive).

As for `CCOC(=O)c1c(N)sc(C(C)=O)c1C`, the inhibition was 4.34% (inactive).

With `Cc1cc(NC(=O)CSc2nc3c(cc2C#N)CCCCC3)no1`, the inhibition is 0.61% (inactive).

As for `COc1cccc(COc2ccc(N(C)S(=O)(=O)c3ccccc3)cc2)c1`, the inhibition is -4.97% (inactive).

Take `Cc1ccccc1N1C(=O)C2ON(c3ccccc3)C(c3ccncc3)C2C1=O` (stereo not given): the inhibition was 4.04% (inactive).

Consider `COCCNC(=O)Nc1ccc2nc(-c3ccco3)c(-c3ccco3)nc2c1`, for which the inhibition is 120% (active).

Turning to `Clc1cc(NC2CCCCC2)ncn1`, the inhibition was 6.31% (inactive).

For `CC(C)(C)n1ncc2c(=O)n(Cc3ccc(Cl)cc3)cnc21`, the inhibition is 4.43% (inactive).

Regarding `CCOc1cc(/C=C/C(=O)OCC(=O)NCCN2C(=O)CSC2=O)ccc1OCC(C)C`, the inhibition was -5% (inactive).

In the case of `COc1cc(C(=O)NCc2cc3cc(Cl)ccc3n2C)cc(OC)c1OC`, the inhibition was 1.45% (inactive).

For the compound `CCOCCCNc1nc(-c2ccccc2)nc2ccccc12`, the inhibition is 1.72% (inactive).

For the compound `O=C1c2ccccc2-c2ncnc3c(N4CCOCC4)cc(N4CCOCC4)c1c23`, the inhibition was 48.5% (active).

For the compound `Fc1ccc(CNc2nc3ccccc3n3nnnc23)cc1`, the inhibition is 49% (active).

As a reminder, the inhibition is the relative decrease from the control value, in per cent.
